Measured values published in article PMC5540273 (PLoS ONE, 2017).

How the values were obtained:
Settings in all cases: concentration: 1 μM,replicates: in singlicate; n = 1
[1] = system: T1, SNARK
T1 construct: gene NUAK2

[2] = system: SNRK
[3] = system: SRC
[4] = system: SRMS
[5] = system: SRPK1
[6] = system: SRPK2
[7] = system: SRPK3
[8] = system: STK16
[9] = system: STK33
[10] = system: STK35
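Also: KINOMEscan kinase panel screen.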

Row | Structure (SMILES) | %Inh [1] [%] | %Inh [2] [%] | %Inh [3] [%] | %Inh [4] [%] | %Inh [5] [%] | %Inh [6] [%] | %Inh [7] [%] | %Inh [8] [%] | %Inh [9] [%] | %Inh [10] [%]
1 | CN(C)CC(O)COc1ccc(Nc2nccc(-c3cnn4nc(N5CCOCC5)ccc34)n2)cc1 (centres unmarked) [GW767488] | 93.6 | 31 | 5 | 100 | 76 | 8 | 80 | 98.7 | 54 | 5
2 | Cc1n[nH]c2ccc(-c3cc(OC[C@@H](N)Cc4ccccc4)cnc3-c3ccoc3)cc12.O=C(O)C(F)(F)F.O=C(O)C(F)(F)F [GSK507358] | 18 | 0 | 10 | 0 | 61 | 4 | 34 | 6 | 73 | 95.9
3 | CCn1c(-c2nonc2N)nc2c(C#CC(C)(C)O)nc(OCCN)cc21.Cl.Cl [GSK902056] | 11 | 0 | 0 | 0 | 0 | 7 | 17 | 0 | 0 | 0
4 | C[C@@H]1CCN(C(=O)CC#N)C[C@@H]1N(C)c1ncnc2[nH]ccc12 | 73 | 15 | 0 | 0 | 39 | 18 | 1 | 0 | 0 | 0
5 | O=C(NCCCN1CCOC1=O)c1cnc(NCc2cc(Cl)ccc2Cl)nc1NC1CCCC1 | 0 | 5 | 11 | 0 | 39 | 0 | 26 | 15 | 0 | 13
6 | CCN(CC)CCCCNc1ncc2cc(-c3c(Cl)cccc3Cl)c(NC(=O)NC(C)(C)C)nc2n1 | 42 | 12 | 100 | 31 | 35 | 8 | 0 | 4 | 0 | 15
7 | CCN(CC)CCOc1ccc(Nc2ncc3cc(-c4c(Cl)cccc4Cl)c(=O)n(C)c3n2)cc1 [SB-601273] | 92.6 | 7 | 100 | 90.8 | 50 | 70 | 9 | 53 | 62 | 98.8
8 | CC(C)Nc1cc(-c2ccc3c(N)n[nH]c3c2)nc(N)n1 [GSK2221681] | 17 | 0 | 0 | 0 | 69 | 0 | 43 | 19 | 0 | 0
9 | CC(C)N1C(=O)Cc2cc(Nc3ncc(C(F)(F)F)c(NCc4cccc(S(C)(=O)=O)c4)n3)ccc21 | 82 | 13 | 0 | 0 | 55 | 3 | 24 | 94.7 | 0 | 4
10 | Cl.Cl.Nc1nc(-c2ccc3c(N)n[nH]c3c2)cc(N2CCCC(NC(=O)c3ccccc3)C2)n1 (centres unmarked) [GSK2286775] | 21 | 0 | 0 | 0 | 56 | 0 | 53 | 31 | 0 | 0
11 | C=CC(=O)Nc1cc2c(Nc3ccc(F)c(Cl)c3)ncnc2cc1OCCCN1CCOCC1 [GW781483] | 0 | 14 | 71 | 0 | 4 | 32 |  | 0 | 8 | 
12 | C[C@H]1Oc2cc(cnc2N)-c2c(nn(C)c2C#N)CN(C)C(=O)c2ccc(F)cc21 | 0 | 0 | 43 | 0 | 9 | 0 | 12 | 0 | 8 | 1
13 | C[C@@H](Oc1cc(-c2cnn(C3CCNCC3)c2)cnc1N)c1c(Cl)ccc(F)c1Cl | 96.7 | 6 | 83 | 18 | 3 | 0 | 33 | 0 | 0 | 
14 | Cl.Cl.NC[C@H](CC1CCCCC1)NC(=O)c1cc(Br)c(-c2ccnc3[nH]ccc23)s1 [GSK1581427] | 90.5 | 0 | 28 | 0 | 82 | 14 | 87 | 27 | 89 | 23
